# Assay outcomes: PubChem, several laboratories
# Bim-Mcl-1 – disrupts Bim peptide binding to human Mcl-1 | Bead-based flow cytometry, Bim peptide-Mcl-1 binding | inhibition, % at 10 µM | hit rate 0.1% among 190,000; in the data active = inhibition above about 40%
# Target sequence (Q07820 whole entry, looked up): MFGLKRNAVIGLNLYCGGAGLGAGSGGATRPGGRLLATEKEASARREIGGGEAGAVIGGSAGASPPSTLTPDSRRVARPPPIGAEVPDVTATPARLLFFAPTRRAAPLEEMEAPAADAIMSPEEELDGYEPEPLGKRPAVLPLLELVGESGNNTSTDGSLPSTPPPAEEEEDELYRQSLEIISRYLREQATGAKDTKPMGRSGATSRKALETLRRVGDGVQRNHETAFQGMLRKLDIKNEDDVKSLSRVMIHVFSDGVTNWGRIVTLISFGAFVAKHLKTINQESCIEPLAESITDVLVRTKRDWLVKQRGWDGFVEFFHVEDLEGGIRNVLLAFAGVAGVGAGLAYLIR
# TNF necrop inh – inhibitors of TNF-alpha induced necroptosis in Jurkat FADD-/- cells. Jurkat FADD-/- TNF necroptosis rescue, ATP luminescence, 24 h; 0 = TNF only, 100 = no-TNF cells. activation (protection from cell death), % at 10 µM. hit rate 0.068% among 220,000;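 active = activation, meaning protection from cell death, of at least 50% relative to plate controls; inactive = activation below 50%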;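 note: necroptosis triggered by 40 ng/mL TNF-alpha added together with compound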
# Mcl1-Noxa inh – Mcl-1/Noxa interaction inhibition. TR-FRET Mcl-1/Noxa peptide binding, 2 h. hit rate 1.5% among 220,000. AID 1022. Q07820. inhibition, % at 21.7 µM;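 active = compounds that cut the protein-peptide binding signal by more than 50% relative to plate controls in a single-dose test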;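 note: His-tagged Mcl-1 with rhodamine Noxa BH3 peptide and terbium anti-His antibody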
# Mcl1 Bid PPI – disrupts binding of human Mcl-1 to Bid peptide. TR-FRET Mcl-1/Bid-Dy647 peptide binding, 1536-well. inhibition, % at 21.7 µM. hit rate 0.97% among 220,000. AID 1021;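 active = compounds that cut the binding signal by more than half at the single screening dose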;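 note: His-tagged Mcl-1 with europium anti-His antibody binding Bid BH3 peptide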
# MCL1-BIM inh – MCL1-BIM-BH3 interaction inhibition (human). Q07820. GST-MCL1 / FITC-Bim-BH3 fluorescence polarization. inhibition, % at 10.9 µM. hit rate 0.68% among 320,000. AID 2057;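 active = inhibition above the mean inhibition of all tested compounds plus 3 SD, set per campaign, cut at about 40% in these data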;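 note: higher means more loss of mP so more displacement of Bim peptide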
# zVAD death inh – blocks zVAD induced death of L929 cells; hit rate 0.38% among 220,000; AID 1377; L929 zVAD necroptosis rescue, ATP luminescence, 24 h; with zVAD 60 µM; viability rescue, % at 10 µM;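 active = activation, scaled between plate controls, above about 75%, limit read from the data; inactive = activation under that limit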
# Numbers stand for hits; n = inactive; x = not tested or not shown. The list is not random: actives were taken first. Their share in the collection is about 2.4%.
SMILES,Bim-Mcl-1,TNF necrop inh,Mcl1-Noxa inh,Mcl1 Bid PPI,MCL1-BIM inh,zVAD death inh
COc1ccc(-c2nn(CCC(=O)O)cc2/C=C2\SC(N)=NC2=O)cc1,n,n,67.0,n,n,n
Cc1c(C)c2ccc(OCC(=O)N3CC[C@@]4(O)CCCC[C@H]4C3)c(C)c2oc1=O,x,x,x,x,n,x
CCCCN(CC)CCNC(=O)c1cc2c(C)nc3ccccc3c2o1,n,n,71,n,n,n
CC(Oc1ccc2c3c(c(=O)oc2c1)CCCC3)C(=O)NCc1ccncc1 (stereo not drawn),x,x,x,x,n,x
COc1ccc(NC(=O)/C(C#N)=C/c2ccc(Br)o2)cc1,n,n,58,n,n,n
O=C(N/N=C/c1c(F)cccc1Cl)C(=O)N1CCCCCC1,x,x,x,x,n,x
O=C1NC(=S)S/C1=C\c1ccc(SCc2ccco2)o1,n,n,98,62,75,n
Cc1cc(OCC(=O)Nc2ccccc2C)no1,x,x,x,x,n,x
CCS(=O)(=O)N1CCN(c2ccc(C(=O)NC3C4CC5CC(C4)CC3C5)cc2[N+](=O)[O-])CC1 (stereo not drawn),n,n,n,55,n,n
Cc1cccc2sc(NNC(=O)c3cc(=O)c4ccccc4o3)nc12,n,n,n,n,n,n
Cn1c(=O)c(C(=O)COC(=O)c2cc(-c3ccco3)nc3ccccc23)c(N)n(Cc2ccccc2)c1=O,n,n,96.2,n,n,n
CCOCCCn1c(=NC(=O)c2cccnc2)c(C(=O)OCC)cc2c(=O)n3ccccc3nc21,n,n,n,n,n,n
COc1cc(/C=C/c2nc3ccccc3s2)cc(OC)c1O,n,n,55,n,n,n
COc1ccc(OC)c(Nc2nc(-c3cccc([N+](=O)[O-])c3)nc3ccccc23)c1,n,n,n,70,n,n
O=C(c1ccc2nc(-c3ccco3)c(-c3ccco3)nc2c1)N1CCN(c2ccccc2)CC1,n,n,52,n,n,n
Cc1cccc(S(=O)(=O)C(C#N)c2nc3ccccc3nc2N2CCCC2)c1 (stereo not drawn),n,n,n,n,n,n
O=Nc1c(-c2cccc([N+](=O)[O-])c2)nc2ncccn12,x,n,54.7,n,n,n
O=C(/C=C/c1ccco1)NCC1COc2ccccc2O1 (stereo not drawn),x,n,n,n,n,n
CCOCCCNC(=S)N1CCC(C(=O)c2ccc3c(c2)OCCO3)CC1,n,n,72,n,n,n
COCCCNc1nc(N)c([N+](=O)[O-])c(N2CCCCCC2)n1,x,x,x,x,n,x
CCc1nc2ccc(C(=O)NCCc3ccc(OC)c(OC)c3)cc2nc1CC,x,x,x,x,n,x
CNc1sc(C(=O)c2cccs2)c(N)c1-c1nc2ccccc2s1,n,n,56,n,n,n
Cc1noc(C)c1C(=O)Nc1ccc(C#N)cc1,x,x,x,x,n,x
O=C(CCC1CCCC1)Nc1cc(C(F)(F)F)ccc1N1CCOCC1,x,x,x,x,n,x
CCOC(=O)c1c(C)oc2c1c(C(c1ccncc1)N1CCOCC1)c(O)c1ccccc12 (stereo not drawn),n,n,98.1,82.2,n,n
SMILES,Bim-Mcl-1,TNF necrop inh,Mcl1-Noxa inh,Mcl1 Bid PPI,MCL1-BIM inh,zVAD death inh
Cc1cc(-c2n[nH]c(=S)n2/N=C/c2cc([N+](=O)[O-])ccc2Cl)n[nH]1,n,n,57,n,x,n
COc1ccc(C(CNC(=O)Nc2cccc(C)c2)N2CCN(C)CC2)cc1 (stereo not drawn),x,x,x,x,n,x
COCCCNC(=O)CCN1N=C(c2ccccc2)CCC1=O,x,x,x,x,n,x
Cc1ccc(C(=O)ONc2ccc(N=NC(=O)c3ccccc3O)cc2)cc1,n,n,81,102,n,n
O=C(COC(=O)c1cc[n+]([O-])cc1)NCc1ccccc1Cl,n,n,72,n,n,n
CC(=O)C1=C(C)NC(=O)NC1c1ccc(Cl)cc1 (stereo not drawn),n,n,54,n,n,n
COc1ccccc1CNC(=O)Cn1nnc(-c2ccncc2)n1,n,n,n,n,n,86.3
CC1=C(C(=O)Nc2cccc(C(=O)NC3CCCC(C)C3C)c2)SCCO1 (stereo not drawn),x,x,x,x,n,x
Cc1ccc(/C=C2/C(=O)c3ccc(C(=O)O)cc3C2=O)o1,n,n,72.1,n,x,n
